Measurements reported in PubChem BioAssay AID1159580 (chemical genetic matrix, 2015).
In all, about 5,500 compounds went through this assay and about 2,000 (36%) were called active. Not shown: some 18% with an inconclusive outcome. No stated cut-off is given here; in the data, active means normalized growth mostly below about 0.91 (no sharp cut-off); inconclusive means no clear call, values can overlap the other calls; inactive means mostly above about 0.92. The list shows a part of the results.

Test: chemical genetic growth profiling, strain panel (AID 1159580);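 further: tested at 20 µM; growth read once vehicle control cultures reached saturation at 30 °C; 1 = growth at the plate median or of vehicle wells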
Conditions: growth OD

Measured: normalized growth

CC(C)[C@]12O[C@H]1[C@@H]1O[C@@]13[C@@]1(C)CCC4=C(COC4=O)[C@@H]1C[C@@H]1O[C@@]13C2=O
inactive: S. cerevisiae deletion strains, locus YAL013W, strain DEP1, stronger effect = lower value 1.01 | S. cerevisiae deletion strains, locus YBR021W, strain FUR4, stronger effect = lower value 0.991 | S. cerevisiae deletion strains, locus YBR229C, strain ROT2, stronger effect = lower value 1.01 | S. cerevisiae deletion strains, locus YCL029C, strain bik1, stronger effect = lower value 0.998 | S. cerevisiae deletion strains, locus YDL035C, strain GPR1, stronger effect = lower value 1.01 | S. cerevisiae deletion strains, locus YDL074C, strain BRE1, stronger effect = lower value 1.03 | S. cerevisiae deletion strains, locus YDL101C, strain DUN1, stronger effect = lower value 1.02 | S. cerevisiae deletion strains, locus YDL134C, strain PPH21, stronger effect = lower value 1.01 | S. cerevisiae deletion strains, locus YDL185W, strain tfp1, stronger effect = lower value 1 | S. cerevisiae deletion strains, locus YDL192W, strain arf1, stronger effect = lower value 0.994 | S. cerevisiae deletion strains, locus YDR101C, strain arx1, stronger effect = lower value 0.977 | S. cerevisiae deletion strains, locus YDR150W, strain NUM1, stronger effect = lower value 1.02 | S. cerevisiae deletion strains, locus YDR162C, strain NBP2, stronger effect = lower value 1.02 | S. cerevisiae deletion strains, locus YDR318W, strain mcm21, stronger effect = lower value 0.979 | S. cerevisiae deletion strains, locus YDR388W, stronger effect = lower value 0.996 | S. cerevisiae deletion strains, locus YDR502C, strain sam2, stronger effect = lower value 1.01 | S. cerevisiae deletion strains, locus YEL061C, strain CIN8, stronger effect = lower value 1.01 | S. cerevisiae deletion strains, locus YER110C, stronger effect = lower value 0.987 | S. cerevisiae deletion strains, locus YER155C, strain BEM2, stronger effect = lower value 1.02 | S. cerevisiae deletion strains, locus YER167W, strain BCK2, stronger effect = lower value 1.01 | S. cerevisiae deletion strains, locus YGL078C, strain dbp3, stronger effect = lower value 1.01 | S. cerevisiae deletion strains, locus YGL086W, strain mad1, stronger effect = lower value 0.988 | S. cerevisiae deletion strains, locus YGL248W, strain PDE1, stronger effect = lower value 1.01 | S. cerevisiae deletion strains, locus YGR078C, strain PAC10, stronger effect = lower value 1.02 | S. cerevisiae deletion strains, locus YGR135W, strain pre9, stronger effect = lower value 0.995 | S. cerevisiae deletion strains, locus YGR229C, strain SMI1, stronger effect = lower value 1.01 | S. cerevisiae deletion strains, locus YGR252W, strain gcn5, stronger effect = lower value 0.922 | S. cerevisiae deletion strains, locus YHR030C, strain SLT2, stronger effect = lower value 1.01 | S. cerevisiae deletion strains, locus YHR079C, strain IRE1 (second series), stronger effect = lower value 0.992 | S. cerevisiae deletion strains, locus YHR094C, strain hxt1, stronger effect = lower value 0.991 | S. cerevisiae deletion strains, locus YHR129C, strain ARP1, stronger effect = lower value 1.01 | S. cerevisiae deletion strains, locus YHR200W, strain rpn10, stronger effect = lower value 0.997 | S. cerevisiae deletion strains, locus YIL066C, strain RNR3, stronger effect = lower value 1 | S. cerevisiae deletion strains, locus YIL073C, strain SPO22, stronger effect = lower value 0.958 | S. cerevisiae deletion strains, locus YIL125W, strain kgd1, stronger effect = lower value 1.01 | S. cerevisiae deletion strains, locus YIR030C, strain dcg1, stronger effect = lower value 0.998 | S. cerevisiae deletion strains, locus YJL095W, strain BCK1, stronger effect = lower value 1 | S. cerevisiae deletion strains, locus YJL134W, strain LCB3, stronger effect = lower value 1.01 | S. cerevisiae deletion strains, locus YJL168C, strain set2, stronger effect = lower value 0.993 | S. cerevisiae deletion strains, locus YJL187C, strain SWE1 (second series), stronger effect = lower value 1.02 | S. cerevisiae deletion strains, locus YJR043C, strain POL32, stronger effect = lower value 0.987 | S. cerevisiae deletion strains, locus YJR075W, strain HOC1, stronger effect = lower value 1.02 | S. cerevisiae deletion strains, locus YKL009W, strain mrt4, stronger effect = lower value 0.994 | S. cerevisiae deletion strains, locus YKL068W, stronger effect = lower value 0.994 | S. cerevisiae deletion strains, locus YKL085W, strain MDH1 (second series), stronger effect = lower value 0.997 | S. cerevisiae deletion strains, locus YKL085W, strain MDH1, stronger effect = lower value 0.997 | S. cerevisiae deletion strains, locus YKL190W, strain CNB1, stronger effect = lower value 1.01 | S. cerevisiae deletion strains, locus YKR001C, strain vps1, stronger effect = lower value 0.997 | S. cerevisiae deletion strains, locus YLR039C, strain RIC1, stronger effect = lower value 1.01 | S. cerevisiae deletion strains, locus YLR058C, strain SHM2, stronger effect = lower value 1.01 | S. cerevisiae deletion strains, locus YLR102C, strain apc9, stronger effect = lower value 1 | S. cerevisiae deletion strains, locus YLR262C, strain YPT6, stronger effect = lower value 0.979 | S. cerevisiae deletion strains, locus YLR268W, strain sec22, stronger effect = lower value 0.984 | S. cerevisiae deletion strains, locus YLR330W, strain CHS5, stronger effect = lower value 1.01 | S. cerevisiae deletion strains, locus YLR342W, strain FKS1 (second series), stronger effect = lower value 0.978 | S. cerevisiae deletion strains, locus YLR371W, strain rom2, stronger effect = lower value 1 | S. cerevisiae deletion strains, locus YLR418C, strain cdc73, stronger effect = lower value 0.995 | S. cerevisiae deletion strains, locus YML016C, strain PPZ1, stronger effect = lower value 1.01 | S. cerevisiae deletion strains, locus YML032C, strain rad52, stronger effect = lower value 0.972 | S. cerevisiae deletion strains, locus YML124C, strain tub3, stronger effect = lower value 0.996 | S. cerevisiae deletion strains, locus YMR078C, strain ctf18, stronger effect = lower value 0.989 | S. cerevisiae deletion strains, locus YMR223W, strain ubp8, stronger effect = lower value 0.976 | S. cerevisiae deletion strains, locus YMR263W, strain SAP30, stronger effect = lower value 1.03 | S. cerevisiae deletion strains, locus YMR307W, strain GAS1, stronger effect = lower value 1.04 | S. cerevisiae deletion strains, locus YNL067W, strain RPL9B, stronger effect = lower value 1.02 | S. cerevisiae deletion strains, locus YNL128W, strain TEP1, stronger effect = lower value 1.03 | S. cerevisiae deletion strains, locus YNL153C, strain GIM3, stronger effect = lower value 1.03 | S. cerevisiae deletion strains, locus YNL233W, strain BNI4, stronger effect = lower value 1.04 | S. cerevisiae deletion strains, locus YNL250W, strain rad50, stronger effect = lower value 0.992 | S. cerevisiae deletion strains, locus YNL271C, strain bni1, stronger effect = lower value 0.998 | S. cerevisiae deletion strains, locus YNL298W, strain CLA4, stronger effect = lower value 1.01 | S. cerevisiae deletion strains, locus YNL307C, strain MCK1, stronger effect = lower value 0.983 | S. cerevisiae deletion strains, locus YNL322C, strain KRE1, stronger effect = lower value 1.01 | S. cerevisiae deletion strains, locus YNR052C, strain pop2, stronger effect = lower value 0.978 | S. cerevisiae deletion strains, locus YOL006C, strain TOP1, stronger effect = lower value 1.01 | S. cerevisiae deletion strains, locus YOL012C, strain htz1 0.999 | S. cerevisiae deletion strains, locus YOL147C, strain pex11, stronger effect = lower value 0.996 | S. cerevisiae deletion strains, locus YOR061W, strain CKA2, stronger effect = lower value 1.01 | S. cerevisiae deletion strains, locus YOR069W, strain VPS5, stronger effect = lower value 1.01 | S. cerevisiae deletion strains, locus YOR136W, strain idh2, stronger effect = lower value 0.99 | S. cerevisiae deletion strains, locus YOR144C, strain elg1, stronger effect = lower value 0.997 | S. cerevisiae deletion strains, locus YOR184W, strain ser1, stronger effect = lower value 0.966 | S. cerevisiae deletion strains, locus YOR316C, strain cot1, stronger effect = lower value 0.997 | S. cerevisiae deletion strains, locus YPL055C, strain LGE1, stronger effect = lower value 1.06 | S. cerevisiae deletion strains, locus YPL241C, strain CIN2, stronger effect = lower value 1.01 | S. cerevisiae deletion strains, locus YPR119W, strain clb2, stronger effect = lower value 0.999 | S. cerevisiae deletion strains, locus YPR141C, strain kar3, stronger effect = lower value 0.987 | S. cerevisiae deletion strains, locus YPR163C, strain tif3, stronger effect = lower value 1 | S. cerevisiae deletion strains, locus YPR167C, strain met16, stronger effect = lower value 0.99 | S. cerevisiae deletion strains, strain wtn01, stronger effect = lower value 1.02 | S. cerevisiae strains, strain wild type, stronger effect = lower value 1.01
